# PubChem BioAssay AID624093 (National Center for Advancing Translational Sciences (NCATS), 2012)
# Records with an inconclusive call do not appear. Calls of active or inactive are those of the source. The call rests on the fitted dose curve; in most records, active means well fitted inhibition curve with a large enough effect; inconclusive means small, poorly fitted or top-dose-only effect; inactive means flat fitted curve, though single readings scatter.
# Molecular target: Dual specificity tyrosine-phosphorylation-regulated kinase 1A (Homo sapiens) (UniProt Q13627)
# Experiment: Confirmation Assay for Inhibitors of Dyrk1a (Kinase-Glo Assay): KU probe
# Settings: Kinase-Glo ATP luminescence; series mostly up to 76.9 µM
# Source text: NIH Molecular Libraries Probe Production Centers Network [MLPCN] NIH Chemical Genomics Center [NCGC] MLSCN Grant: 1R03MH084827-01 PI Name: Tom Misteli NCGC Assay Overview: The CMGC group of protein kinases which includes CDK-like kinases (Clk) and Dyks are essential kinases found in all eukaryotes. Clks have been implicated to play a role in the regulation of alternative splicing; while Dyrks, in particular over expression of Dyrk1A, has been linked to diseases as Down syndrome (DS; OMIM 190685) and Alzheimer disease (AD; OMIM 104300). Among the members of the CMGC group, the Clks and the Dyrks are very closely related therefore to determine validity and selectivity of an active compound observed in the CLK4 qHTS screen (AID:1770), a bioluminescent counter-screen against Dyrk1A was developed. In addition, potent and selective compounds against Dyrk1A were identified to further assess the role of this enzyme in DS and AD. Dyrk1A (Invitrogen, cat # PV3785) was assayed using ATP and DYRKtide (AnaSpec, cat# 62698) as substrates. Promega Kinase-Glo (cat# V6712) technology was used to detect the residual ATP following kinetic reaction. The Kinase-Glo Plus contains Ultra-Glo [5] luciferase and D-luciferin which generates a bioluminescence signal from the remaining ATP. No enzyme and harmine (Sigma, cat # 286044-1G), a compound shown to inhibit Dyrks were used as a positive control; while DMSO treatment was used as a negative control.
# NCGC Assay Protocol Summary: Two uL/well of substrate solution (8uM Dyrktide, 2uM ATP, 25mM Tris-HCl pH 7.5, 10mM MgCl2 , 0.5mM EGTA, 5mM cystein, 0.01% Triton X-100 final concentration) was dispensed into 1536-well assay plates (Greiner, solid white, medium-binding plates) with Aurora Discovery BioRAPTR Flying Reagent Dispenser (FRD, Beckton-Dickenson). Compound solution (23 nL) was transferred to the assay plate using Kalypsys pin tool equipped with a 1536-pin tool. One uL/well enzyme solution (5nM Dyrk1A, 25mM Tris-HCl pH7.5, 10mM MgCl2, 0.5mM EGTA, 5mM cystein, 0.01% Triton X-100 final concentration) was then added using FRD yielding a total kinase reaction volume of 3uL/well. After 2 hours of room temperature incubation, 3uL Kinase-Glo detection reagent was added for a final assay volume of 6uL/well. The plates were spun for 30 seconds (1000 rpm) and incubated at ambient temperature for 2 minutes followed by a luminescence read using Perkin Elmer ViewLux plate reader at 3 seconds exposure time and 2x binning.
row,Structure (SMILES),Potency
1,O=C(O)c1ccc(-c2ccc3ncnc(NCC4CCCO4)c3c2)o1 (stereo not given),20700 nM (active)
2,COc1ccc(-c2nccc(NCc3ccc(Cl)c(Cl)c3)n2)cc1,inactive
3,Cc1noc(C)c1-c1ncccn1,inactive
4,c1nc(NCC2CCCCC2)c2cc(-c3ccc4c(c3)OCO4)ccc2n1,116 nM (active)
5,CCN(C)c1ncnc2ccc(-c3ccc4c(c3)OCO4)cc12,260 nM (active)
6,COc1ccc(-c2ccnc(NCc3ccc(Cl)cc3)n2)cc1,1840 nM (active)
7,c1cncc(CNc2ccnc(-c3ccc4ccccc4c3)n2)c1,14600 nM (active)
8,CC(=O)c1ccc(-c2ccc3ncnc(NCc4ccc(C)o4)c3c2)o1,1640 nM (active)
9,CCNC(=O)c1ccc(-c2ccc3ncnc(NCC4CCCO4)c3c2)o1 (stereo not given),2600 nM (active)
10,c1cncc(CNc2nccc(-c3ccc4[nH]ncc4c3)n2)c1,146 nM (active)
11,Clc1ccc(CNc2ncncc2-c2ccc3c(c2)OCO3)cc1,26000 nM (active)
12,CN(C)c1ccc(-c2nccc(NCc3ccccc3)n2)cc1,inactive
13,CN(C)c1ccc(-c2ncccn2)cc1,inactive
14,c1nc(NCC2CCOC2)c2cc(-c3ccc4c(c3)OCO4)ccc2n1 (stereo not given),92.3 nM (active)
15,COc1ccc(CNc2ccnc(-c3ccc(N(C)C)cc3)n2)cc1,inactive
16,c1nc(NCC2CC2)c2cc(-c3ccc4c(c3)OCO4)ccc2n1,41.2 nM (active)
17,c1cncc(CNc2ncncc2-c2ccc3c(c2)OCO3)c1,26000 nM (active)
18,COc1ccc(-c2nccc(NCc3ccc(C)cc3)n2)cc1,inactive
19,c1cncc(CNc2cc(-c3ccc4c(c3)OCO4)ncn2)c1,16400 nM (active)
20,c1nc(NCC2CCCC2)c2cc(-c3ccc4c(c3)OCO4)ccc2n1,65.4 nM (active)

row,Structure (SMILES),Potency
1,c1nc(NCCc2cnc[nH]2)c2cc(-c3ccc4c(c3)OCO4)ccc2n1,328 nM (active)
2,Clc1cc(CNc2ccnc(-c3ccc4c(c3)OCO4)n2)ccn1,23200 nM (active)
3,COc1cccc(-c2ccnc(NCc3ccc(Cl)cc3)n2)c1,7330 nM (active)
4,FC(F)(F)c1cccc(Nc2nccc(-c3ccc4c(c3)OCO4)n2)c1,65.4 nM (active)
5,COc1ccc(-c2nccc(NCc3ccccc3)n2)cc1,inactive
6,Clc1ccc(CNc2nccc(-c3ccc4c(c3)OCCO4)n2)cc1Cl,207 nM (active)
7,Clc1ccc(Nc2nccc(-c3ccc4c(c3)OCO4)n2)cc1,519 nM (active)
8,Cc1ccc(CNc2ccnc(-c3ccc(N(C)C)cc3)n2)cc1,inactive
9,O=C(Nc1ccnc(-c2ccc3c(c2)OCO3)n1)c1ccncn1,inactive
10,Brc1cc(Br)cc(CNc2nccc(-c3ccc4c(c3)OCO4)n2)c1,73.3 nM (active)
11,CN(C)c1ccc(-c2nccc(NCc3ccc(Cl)cc3)n2)cc1,inactive
12,Cc1noc(C)c1-c1nccc(NCc2ccc(Cl)c(Cl)c2)n1,inactive
13,c1cc(-c2ccoc2)nc(-c2ccc3c(c2)OCO3)n1,29200 nM (active)
14,Clc1ccc(CNc2ccnc(-c3ccc4c(c3)OCO4)n2)cc1Cl,inactive
15,c1cncc(CNc2nccc(-c3ccc4cn[nH]c4c3)n2)c1,207 nM (active)
16,Clc1ccc(CNc2nccc(-c3ccc4cn[nH]c4c3)n2)cc1Cl,412 nM (active)
17,N#Cc1cccc(-c2ncccn2)c1,inactive
18,c1cncc(CNc2ccnc(-c3cccc4ccccc34)n2)c1,41200 nM (active)
19,Cc1ccc(CNc2ccnc(-c3ccc4c(c3)OCO4)n2)cc1,inactive
20,COc1ccc(CNc2ccnc(-c3c(C)noc3C)n2)cc1,inactive
